# Measurements taken from the supplement of paper PMC12494721.
# Structures can show the parent of a compound that is named as a salt.
# Legend:
# Conditions in all cases: incubation time: 27 h, anaerobic, 37 °C;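 for the amine columns active = adjusted P below 0.05 in both replicates with a change the same way and a mean fold change under 0.8 or over 1.25; inactive = the rest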
# [1] = system: Clostridium sporogenes DSM 1664; experiment: growth (OD595) fold change vs plate DMSO controls (fold change (ratio)); higher = more growth
# Summary of the method: (§1)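 The 96-well mGAM cultures had been kept anaerobic for 27 h at 37 °C before being shaken and read at 595 nm. Blank subtraction, compound background correction with 20 µM compound solutions in water, and a calibration factor of 5 turned the readings into OD. Growth is given as the fold change versus the median of plate DMSO controls. Fold changes above 1.5 were set to NA, and the values are means of 2 biological replicates.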
# Escherichia coli IAI1 [2] = experiment: as above
# Summary of the method: as §1
# [3] = system: Klebsiella aerogenes DSM 30053; experiment: as above
# Summary of the method: as §1
# [4] = system: Ruminococcus gnavus DSM 108212; experiment: as above
# Summary of the method: as §1
# [5] = system: Klebsiella aerogenes DSM 30053; experiment: fold change of Histamine concentration vs plate DMSO controls (fold change (ratio)); higher = more amine produced, active = hit call of the paper (significant change in both replicates, either direction)
# Summary of the method: (§2)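 Amines were quantified by LC–triple-quadrupole MS in dynamic MRM mode against external calibration curves, with drift correction within each batch. The samples were whole anaerobic mGAM cultures of four gut bacterial strains, grown for 27 h at 37 °C in 80 µL wells and extracted with cold acetonitrile/methanol with 0.1% formic acid, then centrifuged. Values are reported as fold change over DMSO controls on the same plate. The mean of 2 biological replicates is given.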
# [6] = system: Clostridium sporogenes DSM 1664; experiment: fold change of Tryptamine concentration vs plate DMSO controls (fold change (ratio)); higher = more amine produced, active = hit call of the paper (significant change in both replicates, either direction)
# Summary of the method: as §2
# [7] = system: Ruminococcus gnavus DSM 108212; experiment: as above
# Summary of the method: as §2
# Escherichia coli IAI1 [8] = experiment: fold change of Putrescine concentration vs plate DMSO controls (fold change (ratio)); higher = more amine produced, active = hit call of the paper (significant change in both replicates, either direction)
# Summary of the method: as §2
# [9] = system: Klebsiella aerogenes DSM 30053; experiment: as above
# Summary of the method: as §2
# Escherichia coli IAI1 [10] = experiment: fold change of Cadaverine concentration vs plate DMSO controls (fold change (ratio)); higher = more amine produced, active = hit call of the paper (significant change in both replicates, either direction)
# Summary of the method: as §2
# [11] = system: Klebsiella aerogenes DSM 30053; experiment: as above
# Summary of the method: as §2
# [12] = system: Ruminococcus gnavus DSM 108212; experiment: fold change of 2-Phenylethylamine concentration vs plate DMSO controls (fold change (ratio)); higher = more amine produced, active = hit call of the paper (significant change in both replicates, either direction)
# Summary of the method: as §2
Structure (SMILES),growth [1],growth (Escherichia coli IAI1 [2]),growth [3],growth [4],fold change of Histamine concentration [5],fold change of Tryptamine concentration [6],fold change of Tryptamine concentration [7],fold change of Putrescine concentration (Escherichia coli IAI1 [8]),fold change of Putrescine concentration [9],fold change of Cadaverine concentration (Escherichia coli IAI1 [10]),fold change of Cadaverine concentration [11],fold change of 2-Phenylethylamine concentration [12]
N[C@@H]1CONC1=O [D-cycloserine] (20 µM),0.977,0.973,1.09,0.926,0.897 (inactive),0.958 (inactive),0.931 (inactive),1 (inactive),1.03 (inactive),1.02 (inactive),1.05 (inactive),0.868 (inactive)
CCN(CC)CCOC(=O)c1ccc(N)cc1 [Procaine hydrochloride] (20 µM),0.834,1.24,1.08,1.23,0.974 (inactive),1.04 (inactive),1.04 (inactive),1.16 (inactive),1.03 (inactive),0.979 (inactive),1.01 (inactive),0.992 (inactive)
Nc1ccn([C@@H]2O[C@H](CO)[C@@H](O)[C@@H]2O)c(=O)n1 [Cytarabine] (20 µM),0.956,1.03,1.03,0.571,0.975 (inactive),0.967 (inactive),0.63 (active),0.953 (inactive),1.02 (inactive),1.32 (active),1.01 (inactive),0.69 (active)
OC(CCCN1CCCCC1)(c1ccccc1)c1ccccc1 [Diphenidol hydrochloride] (20 µM),1.03,1.08,1.01,1.26,1.06 (inactive),1.03 (inactive),0.963 (inactive),1.05 (inactive),1.02 (inactive),0.932 (inactive),0.981 (inactive),0.92 (inactive)
CC(C)(Oc1ccc(C2CC2(Cl)Cl)cc1)C(=O)O (stereo not drawn) [Ciprofibrate] (20 µM),0.861,0.88,0.891,0.992,1.01 (inactive),1.04 (inactive),0.951 (inactive),1.01 (inactive),1 (inactive),1.03 (inactive),0.992 (inactive),0.949 (inactive)
CCCC(CCC)C(=O)O[C@H]1C[C@H]2CC[C@@H](C1)[N+]2(C)C [Anisotropine Methylbromide] (20 µM),1.04,1.07,0.99,1.01,0.986 (inactive),1.06 (inactive),1.04 (inactive),1.03 (inactive),0.962 (inactive),0.948 (inactive),0.99 (inactive),1.06 (inactive)
CCn1cc(C(=O)O)c(=O)c2ccc(C)nc21 [Nalidixic acid sodium salt] (20 µM),1.09,0.265,0.814,1.13,1.43 (inactive),0.991 (inactive),1.02 (inactive),0.671 (inactive),1.05 (inactive),1.69 (inactive),0.966 (inactive),1.07 (inactive)
Cn1ccnc1S [Methimazole] (20 µM),1.17,1.11,0.998,1.13,1.04 (inactive),0.989 (inactive),0.998 (inactive),1.17 (inactive),1 (inactive),0.976 (inactive),0.984 (inactive),0.993 (inactive)
O=C(Cn1ccnc1[N+](=O)[O-])NCCO [Etanidazole] (20 µM),0.988,1.01,1.06,0.954,0.832 (inactive),0.98 (inactive),1.28 (active),0.91 (inactive),1.03 (inactive),1.02 (inactive),1.11 (inactive),1.83 (active)
Oc1ccc(C2CNCCc3c2cc(O)c(O)c3Cl)cc1 (stereo not drawn) [Fenoldopam] (20 µM),1.08,0.952,0.998,0.973,1.02 (inactive),0.95 (inactive),1.03 (inactive),1.01 (inactive),0.988 (inactive),1.04 (inactive),0.987 (inactive),1.03 (inactive)
CCC(=O)c1c(O)cc(O)cc1O [Flopropione] (20 µM),0.955,1.01,0.997,0.986,1.01 (inactive),1 (inactive),0.927 (inactive),1 (inactive),1.01 (inactive),1 (inactive),1 (inactive),0.896 (inactive)
C[n+]1ccccc1/C=N/O [Pralidoxime chloride] (20 µM),1.19,0.995,1.01,1.05,1.13 (inactive),1.02 (inactive),1.01 (inactive),0.968 (inactive),1.04 (inactive),1.02 (inactive),0.991 (inactive),1.01 (inactive)
CCN(CC)CCNc1ccc(CO)c2sc3ccccc3c(=O)c12 [Hycanthone] (20 µM),1.05,1.03,1.03,0.939,0.979 (inactive),0.791 (active),0.917 (inactive),1.01 (inactive),0.993 (inactive),0.967 (inactive),1.01 (inactive),0.917 (inactive)
OC[C@H]1O[C@@](CO)(OC[C@@]2(OC[C@@]3(O[C@H]4O[C@H](CO)[C@@H](O)[C@H](O)[C@H]4O)O[C@H](CO)[C@@H](O)[C@@H]3O)O[C@H](CO)[C@@H](O)[C@@H]2O)[C@@H](O)[C@@H]1O [Nystose] (50 µM),1.05,1.09,1.02,1.05,1.05 (inactive),1.01 (inactive),1 (inactive),0.999 (inactive),1.01 (inactive),0.958 (inactive),0.995 (inactive),0.994 (inactive)
Cc1onc(-c2ccccc2Cl)c1C(=O)N[C@@H]1C(=O)N2[C@@H]1SC(C)(C)[C@@H]2C(=O)O [Cloxacillin sodium salt] (20 µM),0,1.02,1.08,0.171,0.987 (inactive),0.0211 (active),0.0749 (active),0.997 (inactive),1.02 (inactive),0.999 (inactive),1.02 (inactive),0.0503 (active)
CC(C)NC[C@H](O)COc1cccc2ccccc12 [(S)-(-)-Propranolol hydrochloride] (20 µM),0.943,1.03,1.07,1.14,0.885 (inactive),1.02 (inactive),1 (inactive),0.986 (inactive),0.993 (inactive),0.968 (inactive),1.01 (inactive),1.02 (inactive)
"CCc1cc(Cl)c(OC)c(C(=O)NC[C@@H]2CCCN2CC)c1O [(S,-) Eticlopride hydrochloride] (20 µM)",0.973,0.985,1.02,0.979,1.04 (inactive),0.99 (inactive),0.88 (inactive),0.975 (inactive),1.02 (inactive),1.01 (inactive),0.985 (inactive),0.939 (inactive)
CN1CCC(=C2c3ccccc3CC(=O)c3sccc32)CC1 [Ketotifen fumarate] (20 µM),1,0.988,1.07,1,0.935 (inactive),1.02 (inactive),0.991 (inactive),0.966 (inactive),0.996 (inactive),1.01 (inactive),1.01 (inactive),0.968 (inactive)
Cc1c(F)c(N2CCNC(C)C2)cc2c1c(=O)c(C(=O)O)cn2C1CC1 (stereo not drawn) [Grepafloxacin] (20 µM),0.0227,0.0384,0.142,1.29,0.0669 (active),0.0355 (active),0.697 (inactive),0.738 (active),0.628 (active),0.155 (active),0.936 (inactive),0.731 (inactive)
COc1cc(N)c(Cl)cc1C(=O)NC1CCN(CCCOc2ccc(F)cc2)CC1OC (stereo not drawn) [Cisapride] (20 µM),0.913,0.988,0.969,0.705,0.959 (inactive),0.972 (inactive),0.922 (inactive),1 (inactive),0.983 (inactive),1.02 (inactive),0.993 (inactive),0.929 (inactive)
Clc1ccc(C(Cn2ccnc2)OCc2ccsc2Cl)c(Cl)c1 (stereo not drawn) [Tioconazole] (20 µM),1.21,0.866,0.838,0.0103,1.05 (inactive),0.957 (inactive),0.26 (active),1.01 (inactive),1.01 (inactive),0.982 (inactive),0.997 (inactive),0.275 (active)
C=C1c2c(Cl)ccc(O)c2C(O)=C2C(=O)[C@]3(O)C(O)=C(C(N)=O)C(=O)[C@@H](N(C)C)[C@@H]3[C@@H](O)[C@H]12.O=C(O)c1cc(S(=O)(=O)O)ccc1O [Meclocycline sulfosalicylate] (20 µM),0.0138,0.000715,0.0719,0.113,0.0573 (active),0.0133 (active),0.0772 (active),0.14 (active),0.444 (active),0.447 (active),0.514 (active),0.11 (active)
Nc1ccc2cc3ccc(N)cc3nc2c1 [Proflavine hemisulfate] (20 µM),1.13,0.951,1,1.02,0.816 (inactive),1 (inactive),0.861 (inactive),1.03 (inactive),0.963 (inactive),1.16 (inactive),0.982 (inactive),0.861 (inactive)
C[C@]12CCC3=C4CCC(=O)C=C4CC[C@H]3[C@@H]1CC[C@@]2(O)CC#N [Dienogest] (20 µM),0.815,0.536,0.616,0.67,0.945 (inactive),1.01 (inactive),1.04 (inactive),0.979 (inactive),1 (inactive),0.993 (inactive),1 (inactive),1.02 (inactive)
